In PubChem BioAssay (NCATS):
Results filed as inconclusive are left out. The source made the active and inactive calls. Calls come from the whole dose curve; as a rule, active = well fitted curve in the direction sought with a large enough effect; inconclusive = small, poorly fitted or top-dose-only effect, or another doubt; inactive = no such curve, though single readings can be large; an effect the other way counts as inactive or inconclusive.

Legend:
[1] = Quantitative High-Throughput drug screen in 47 multiple myeloma cell lines against the NCATS MIPE library collection: Delta47_JCRB cell viability assay (AID 1918925; note: nearly all actives have a fitted effect of over 45% in size)
Procedure, shortened: (§1)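 Myeloma cell lines, 500 cells per well, exposed to MIPE 4.0 library compounds for 48 h at 37C, 5% CO2. Viability from ATP by CellTiter-Glo luminescence; normalised to DMSO (100%) and media-only (0%) wells.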

[2] = Quantitative High-Throughput drug screen in 47 multiple myeloma cell lines against the NCATS MIPE library collection: EJM_DSMZ cell viability assay (AID 1918926; note: nearly all actives have a fitted effect of over 30% in size)
Procedure, shortened: as §1

[3] = Quantitative High-Throughput drug screen in 47 multiple myeloma cell lines against the NCATS MIPE library collection: ARD_JJKsccE7 cell viability assay (AID 1918929)
Procedure, shortened: as §1

[4] = Quantitative High-Throughput drug screen in 47 multiple myeloma cell lines against the NCATS MIPE library collection: Karpas620_DSMZ cell viability assay (AID 1918959); note: nearly all actives have a fitted effect of over 30% in size
Procedure, shortened: (§2)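 Inhibition of cell viability is measured here. Each line was plated at 500 cells per well, treated with MIPE 4.0 drugs, kept 48 hours at 37C, then assayed for ATP content by CellTiter-Glo luminescence.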

[5] = Quantitative High-Throughput drug screen in 47 multiple myeloma cell lines against the NCATS MIPE library collection: KHM11_PLB cell viability assay (AID 1918962); note: nearly all actives have a fitted effect of over 35% in size
Procedure, shortened: as §2

[6] = Quantitative High-Throughput drug screen in 47 multiple myeloma cell lines against the NCATS MIPE library collection: JIM3_ECACC cell viability assay (AID 1918963; note: nearly all actives have a fitted effect of over 35% in size)
Procedure, shortened: as §2

[7] = Quantitative High-Throughput drug screen in 47 multiple myeloma cell lines against the NCATS MIPE library collection: JJN3_DSMZ cell viability assay (AID 1918966; note: nearly all actives have a fitted effect of over 50% in size)
Procedure, shortened: as §1

[8] = Quantitative High-Throughput drug screen in 47 multiple myeloma cell lines against the NCATS MIPE library collection: Karpas25_ECACC cell viability assay (AID 1918968; note: nearly all actives have a fitted effect of over 35% in size)
Procedure, shortened: as §1

[9] = Quantitative High-Throughput drug screen in 47 multiple myeloma cell lines against the NCATS MIPE library collection: KMS27_JCRB cell viability assay (AID 1918970); details: KMS27 myeloma cells, CellTiter-Glo ATP viability, 48 h; viability (% of DMSO): at 45.8 µM (top of the series); note: nearly all actives have a fitted effect of over 30% in size
Procedure, shortened: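 Each line is seeded at 500 cells per well and treated with library compounds for 48 hours under 37 °C, 5% CO2. CellTiter-Glo is then added for 5 min at room temperature before median relative luminescence is recorded.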

[10] = Quantitative High-Throughput drug screen in 47 multiple myeloma cell lines against the NCATS MIPE library collection: KMS12PE_JCRB cell viability assay (AID 1918972); note: nearly all actives have a fitted effect of over 30% in size
Procedure, shortened: (§3)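 qHTS of the MIPE 4.0 collection: 500 myeloma cells/well, 48 h drug exposure at 37C in 5% CO2, then CellTiter-Glo for 5 min at room temperature before luminescence reading.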

[11] = Quantitative High-Throughput drug screen in 47 multiple myeloma cell lines against the NCATS MIPE library collection: AMO1_DSMZ cell viability assay (AID 1918927; note: nearly all actives have a fitted effect of over 30% in size)
Procedure, shortened: as §1

[12] = Quantitative High-Throughput drug screen in 47 multiple myeloma cell lines against the NCATS MIPE library collection: KMM1_JCRB cell viability assay (AID 1918960); note: nearly all actives have a fitted effect of over 30% in size
Procedure, shortened: (§4)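 Myeloma cells at 500 per well in 1536-well format treated with MIPE 4.0 library by pin transfer for 48 h at 37C, 5% CO2. Viability from ATP luminescence (CellTiter-Glo), normalized to DMSO (100%) and media-only (0%) wells.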

[13] = Quantitative High-Throughput drug screen in 47 multiple myeloma cell lines against the NCATS MIPE library collection: Karpas417_ECACC cell viability assay (AID 1918961); details: Karpas417 myeloma viability, CellTiter-Glo ATP luminescence, 48 h; viability (% of DMSO): at 45.8 µM (top of the series)
Procedure, shortened: as §3

[14] = Quantitative High-Throughput drug screen in 47 multiple myeloma cell lines against the NCATS MIPE library collection: JIM1_ECACC cell viability assay (AID 1918964)
Procedure, shortened: as §1

[15] = Quantitative High-Throughput drug screen in 47 multiple myeloma cell lines against the NCATS MIPE library collection: INA6_PLB cell viability assay (AID 1918965; note: nearly all actives have a fitted effect of over 55% in size)
Procedure, shortened: as §3

[16] = Quantitative High-Throughput drug screen in 47 multiple myeloma cell lines against the NCATS MIPE library collection: KMS20_JCRB cell viability assay (AID 1918973); note: nearly all actives have a fitted effect of over 45% in size
Procedure, shortened: as §1

[17] = Quantitative High-Throughput drug screen in 47 multiple myeloma cell lines against the NCATS MIPE library collection: H1112_PLB cell viability assay (AID 1918967; note: nearly all actives have a fitted effect of over 30% in size)
Procedure, shortened: as §1

[18] = Quantitative High-Throughput drug screen in 47 multiple myeloma cell lines against the NCATS MIPE library collection: ARP1_JJKsccF8 cell viability assay (AID 1918928; note: nearly all actives have a fitted effect of over 40% in size)
Procedure, shortened: as §4

[19] = Quantitative High-Throughput drug screen in 47 multiple myeloma cell lines against the NCATS MIPE library collection: KMS12BM_JCRB cell viability assay (AID 1918971); note: nearly all actives have a fitted effect of over 35% in size
Procedure, shortened: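 Relative luminescence from CellTiter-Glo served as the viability signal, referenced to DMSO-treated (100%) and cell-free medium (0%) controls. Treatment lasted 48 hours at 37C with 500 cells per well.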
Potency is the fitted concentration of half-maximal effect.

| SMILES | Potency [1] | Potency [2] | Potency [3] | Potency [4] | Potency [5] | Potency [6] | Potency [7] | Potency [8] | Potency [9] | Potency [10] | Potency [11] | Potency [12] | Potency [13] | Potency [14] | Potency [15] | Potency [16] | Potency [17] | Potency [18] | Potency [19] |
| --- | --- | --- | --- | --- | --- | --- | --- | --- | --- | --- | --- | --- | --- | --- | --- | --- | --- | --- | --- |
| c1cc(OCCN2CCCCC2)cc(-c2n[nH]c3ccc(-c4ncn[nH]4)cc23)c1 | 13.2 µM (active) | 33.2 µM (active) | 2.35 µM (active) | inactive | 14.8 µM (active) | 18.7 µM (active) | 11.8 µM (active) | 14.8 µM (active) | 18.7 µM (active) | 23.5 µM (active) |  |  |  |  |  |  |  |  |  |
| CC(C)Oc1cc(Nc2nc(N[C@@H](C)c3ccc(F)cn3)ncc2Cl)[nH]n1 | 8.33 µM (active) | 20.9 µM (active) |  |  | 10.5 µM (active) | 8.33 µM (active) | 20.9 µM (active) | 10.5 µM (active) | 20.9 µM (active) | 23.5 µM (active) | 18.7 µM (active) | 16.6 µM (active) | 2.64 µM (active) | 20.9 µM (active) | 7.43 µM (active) | 4.69 µM (active) |  |  |  |
| CC1(C)[C@H]2CC[C@]3(C)[C@@H](C(=O)C=C4[C@@H]5C[C@@](C)(C(=O)O)CC[C@]5(C)CC[C@]43C)[C@@]2(C)CC[C@@H]1O | inactive | inactive | inactive | inactive |  | inactive |  |  | inactive | inactive |  | inactive | inactive |  | inactive |  | inactive |  |  |
| CC[C@H](C)n1cc(C)c2c(C(=O)NCc3c(C)cc(C)[nH]c3=O)cc(-c3ccc(N4CCNCC4)nc3)cc21 | 20.9 µM (active) | 20.9 µM (active) |  | inactive | 29.6 µM (active) |  |  | 23.5 µM (active) |  | inactive | inactive | inactive |  | inactive | 18.7 µM (active) | 18.7 µM (active) |  |  |  |
| CCc1cc(-c2n[nH]c(C)c2-c2ccc3c(c2)OCCO3)c(O)cc1O | 7.43 µM (active) |  |  | 14.8 µM (active) | 4.69 µM (active) | 8.33 µM (active) | 4.18 µM (active) | 7.43 µM (active) | 5.9 µM (active) | 5.26 µM (active) | 3.72 µM (active) | 3.72 µM (active) |  | 5.9 µM (active) | 4.69 µM (active) |  | 8.33 µM (active) | 2.96 µM (active) | 5.26 µM (active) |
| O=C(c1ccc(C=Cc2n[nH]c3ccccc23)cc1)N1CCNCC1 | 3.32 µM (active) | 20.9 µM (active) | 1.32 µM (active) |  | 0.833 µM (active) | 2.64 µM (active) | 18.7 µM (active) | 3.72 µM (active) |  | 2.35 µM (active) |  | 5.26 µM (active) |  | 3.72 µM (active) | 3.32 µM (active) | 1.87 µM (active) |  |  |  |
| Cc1nn(Cc2ccccc2Cl)c(C)c1CN(C)CC(O)COc1ccc(Cl)cc1 (centres undefined) | 18.7 µM (active) |  |  |  |  | 18.7 µM (active) |  | 20.9 µM (active) |  | 5.9 µM (active) | inactive | 5.9 µM (active) |  |  | 20.9 µM (active) |  |  |  | 23.5 µM (active) |
| CN1CCc2c(n(Cc3ccc(C(=O)NO)cc3)c3ccccc23)C1 | 20.9 µM (active) |  |  |  |  |  | 16.6 µM (active) | 16.6 µM (active) | 0.743 µM (active) |  |  |  |  |  | 4.69 µM (active) |  |  |  | 18.7 µM (active) |
| CCOc1ccccc1N=Nc1c(C)[nH]n(-c2nc(-c3ccccc3)cs2)c1=O | inactive |  |  |  | inactive | inactive | 10.5 µM (active) | 1.66 µM (active) | 9.35 µM (active) | 18.7 µM (active) | inactive | inactive |  | 1.66 µM (active) | inactive |  |  | inactive | 16.6 µM (active) |
| CCc1cccc(CC)c1NC(=O)N1Cc2[nH]nc(NC(=O)c3ccc(N4CCN(C)CC4)cc3)c2C1 | 5.9 µM (active) |  |  |  | 16.6 µM (active) | 4.69 µM (active) | 1.66 µM (active) | 13.2 µM (active) |  |  | 7.43 µM (active) | 7.43 µM (active) |  | inactive | 4.69 µM (active) |  | 20.9 µM (active) |  | 18.7 µM (active) |
| CN(C(Cc1ccc(OS(=O)(=O)c2cccc3cnccc23)cc1)C(=O)N1CCN(c2ccccc2)CC1)S(=O)(=O)c1cccc2cnccc12 (centres undefined) | 5.26 µM (active) |  | 5.9 µM (active) | 5.9 µM (active) |  | 6.62 µM (active) | 5.9 µM (active) | 11.8 µM (active) |  | 5.26 µM (active) | 8.33 µM (active) |  | 4.18 µM (active) | 1.87 µM (active) | 3.72 µM (active) | 2.64 µM (active) | 8.33 µM (active) |  | 10.5 µM (active) |
| COc1ccc2c(c1)c(C1=C(c3c[nH]c4ccccc34)C(=O)NC1=O)cn2CCCN(C)C | 7.43 µM (active) |  | 23.5 µM (active) |  |  | 13.2 µM (active) | 20.9 µM (active) | 20.9 µM (active) | 18.7 µM (active) | 16.6 µM (active) | 14.8 µM (active) | 23.5 µM (active) |  |  | 0.526 µM (active) | 14.8 µM (active) |  |  |  |
| C=CC[N+]1([C@H]2C[C@H]3[C@@H]4CC[C@H]5C[C@H](O)[C@@H](N6CCOCC6)C[C@]5(C)[C@@H]4CC[C@]3(C)[C@H]2OC(C)=O)CCCC1 | inactive |  | inactive | inactive | inactive | inactive | 0.0053 µM (active) |  | inactive | inactive |  | inactive | inactive |  | inactive |  | inactive |  | inactive |
